This is an account of results in publication PMC11062922 (Nature Chemical Biology, 2023).

Holding throughout (set-up): species or system human, MV4-11 + K-562 + COLO205 + SK-N-BE2 + OVCAR-8
The test system of one test is CDC42BPB. To be noted: read-out: apparent Kd, n = 1.
The subject of the next test is PKN2. To be noted: read-out: apparent Kd, n = 1.
The test system of another test is PRKCA. To be noted: read-out: apparent Kd, n = 1.
A further test deals with RPS6KB1. To be noted: read-out: apparent Kd, n = 1.
A further test concerns CIT. To be noted: read-out: apparent Kd, n = 1.
Another test concerns PIK3CD. To be noted: read-out: apparent Kd, n = 1.
For the next test, the system named is TTK. To be noted: read-out: apparent Kd, compound concentrations: 100 nM and 1000 nM (sheet 'Samples'), n = 1.
The subject of the next test is RPS6KA3. To be noted: read-out: apparent Kd; compound concentrations:100 nM and 1000 nM (sheet 'Samples'); n = 1.
The next test concerns AURKB. To be noted: read-out: apparent Kd; compound concentrations:100 nM and 1000 nM (sheet 'Samples'); n = 1.
The test system of a further test is MAPK14. To be noted: read-out: apparent Kd, compound concentrations: 100 nM and 1000 nM (sheet 'Samples'), n = 1.
The test system of another test is BTK. To be noted: read-out: apparent Kd; compound concentrations: 100 nM and 1000 nM (sheet 'Samples'), CATDS: 1.9599592223560901E-2; n = 1.
The test system of another test is PAK6. To be noted: read-out: apparent Kd; compound concentrations: 100 nM and 1000 nM (sheet 'Samples'), CATDS: 1.7508305071041501E-2; n = 1.
For a further test, the system named is PTK6. To be noted: read-out: apparent Kd; compound concentrations: 100 nM and 1000 nM (sheet 'Samples'), CATDS: 1.9530380694073899E-2; n = 1.
Where [1] appears, read: compound concentrations:100 nM and 1000 nM (sheet 'Samples').

Like-named read-outs stand apart in the source and are kept apart here.

Turning to `Cl.Cl.NC[C@H](CC1CCCCC1)NC(=O)c1ccc(-c2ccnc3[nH]ccc23)s1.NC[C@H](CC1CCCCC1)NC(=O)c1ccc(-c2ccnc3[nH]ccc23)s1` [GSK1581428A], the potency estimated from few doses with CDC42BPB (setting [1]) is 0.0105 µM; with PKN2 (setting [1]), 0.452 µM; in the test with PRKCA (setting [1]), 2.08 µM; with RPS6KB1 (setting [1]), 0.179 µM.
As to `Cl.Cl.NCC(NC(=O)c1cc(-c2ccnc3[nH]ccc23)cs1)c1ccccc1.NCC(NC(=O)c1cc(-c2ccnc3[nH]ccc23)cs1)c1ccccc1` (centres unmarked) [GSK1229959A], the potency estimated from few doses with CDC42BPB (compound concentrations: 100 nM and 1000 nM (sheet 'Samples'), CATDS: 9.85023329891931E-2) is 0.00896 µM; with CIT (compound concentrations: 100 nM and 1000 nM (sheet 'Samples'), CATDS: 3.2542810657946203E-2), 0.113 µM; with PIK3CD (compound concentrations: 100 nM and 1000 nM (sheet 'Samples'), CATDS: 7.85579878499649E-2) it was 0.0132 µM; in the test on PKN2 (compound concentrations: 100 nM and 1000 nM (sheet 'Samples'), CATDS: 3.5150417589149101E-2), 0.0885 µM; with RPS6KB1 (compound concentrations: 100 nM and 1000 nM (sheet 'Samples'), CATDS: 2.0581414615248698E-2), 0.679 µM.
In the case of `Cl.Cn1cc(C2=C(c3c4n(c5ccccc35)CCNC4)C(=O)NC2=O)c2ccccc21` [RO0318365-001], in the test with PRKCA (compound concentrations: 100 nM and 1000 nM (sheet 'Samples'), CATDS: 4.6045234882761202E-2), the potency estimated from few doses is 2.15 µM.
For the compound `CCn1c(-c2nonc2N)nc2cncc(C(=O)N3CC[C@H](N)C3)c21.Cl` [SB-772077-B], the potency estimated from few doses with CDC42BPB (setting [1]) was 0.932 µM; with CIT (setting [1]), 1.45 µM; in the test on PKN2 (setting [1]), 0.0738 µM; in the test on PRKCA (setting [1]) it was 0.826 µM; in the test on RPS6KB1 (setting [1]), 0.0938 µM.
As for `NS(=O)(=O)c1ccc(N/N=C2\C(=O)Nc3ccc4ncccc4c32)cc1` [GW305178X], in the test on TTK (CATDS: 4.7574405243594603E-2), the potency estimated from few doses was 1.13 µM.
Take `CN(C)c1ccc2c(c1)/C(=C/Nc1ccc(S(N)(=O)=O)cc1)C(=O)N2` [GW416469X]: the potency estimated from few doses in the test with PIK3CD (compound concentrations: 100 nM and 1000 nM (sheet 'Samples'), CATDS: 0.23489654545894101) is 0.138 µM.
As to `COc1ccc(Nc2nccc(NCCNC(=O)Nc3cc(C)ccc3C)n2)cc1` [GSK1379899A], the potency estimated from few doses in the test with PIK3CD (compound concentrations: 100 nM and 1000 nM (sheet 'Samples'), CATDS: 0.14570623002858099) is 0.175 µM.
Regarding `CCn1c(-c2nonc2N)nc2cncc(Br)c21` [SB-738004], the potency estimated from few doses with CDC42BPB (setting [1]) is 1.97 µM; in the test with PKN2 (setting [1]), 0.122 µM; in the test on PRKCA (setting [1]), 1.29 µM; with RPS6KB1 (setting [1]) it was 0.36 µM.
Turning to `Cc1occc1-c1nc(N)c(OC[C@@H](N)Cc2c[nH]c3ccccc23)cc1-c1cc2c(C)n[nH]c2cn1` [GSK1660450B], the potency estimated from few doses was 0.106 µM in the test on CDC42BPB (setting [1]); 0.135 µM in the test with CIT (setting [1]); 0.00867 µM in the test on PIK3CD (setting [1]); 2.11 µM in the test with PKN2 (setting [1]); 0.04 µM in the test on PRKCA (setting [1]); 0.861 µM in the test on RPS6KA3. The potency estimated from few doses in the test with RPS6KB1 (setting [1]) is 0.112 µM.
On to `Cl.Nc1nc(-c2ccc3c(c2)C(=Cc2cc(Br)c(O)c(Br)c2)C(=O)N3)cs1` [GW407323A], for which the potency estimated from few doses in the test on TTK (CATDS: 2.7527023575449099E-2) was 2.15 µM.
For the compound `Nc1nc(-c2ccc3c(N)n[nH]c3c2)cc(N2CCCC(NC(=O)c3ccccc3)C2)n1` (centres unmarked) [GSK2286775B], the potency estimated from few doses in the test with AURKB was 0.414 µM.
With `CCC(CC)(CC)n1cnc2c(N)ncnc21` [SKF-97620], the potency estimated from few doses in the test with MAPK14 (CATDS: 3.1976912509304997E-2) is 0.857 µM; with PIK3CD (compound concentrations: 100 nM and 1000 nM (sheet 'Samples'), CATDS: 0.27263149415517701), 0.0205 µM.
On to `Cl.Cn1c(=O)c(Cc2ccccc2F)cc2cnc(NC3CCOCC3)nc21` [RO3305377-001], for which the potency estimated from few doses in the test with BTK is 1.18 µM; in the test on MAPK14 (CATDS: 8.5761159080735103E-2) it was 0.105 µM; in the test on PAK6 it was 1.64 µM; in the test on PTK6 it was 1.19 µM.
As for `O=C1N=C(NCCc2ccccc2F)S/C1=C\c1ccc2ncccc2c1` [RO4498483-000], in the test with RPS6KB1 (compound concentrations: 100 nM and 1000 nM (sheet 'Samples'), CATDS: 7.08215510279748E-2), the potency estimated from few doses is 1.72 µM.
